Source: PubChem BioAssay
An excerpt weighted towards active compounds, which were near 5.1% of everything screened.
S1P4 agonist: S1P4 receptor agonists, primary screen, cell-based. 0.35% of 220,000 active. S1P4-expressing cell line, agonist reporter assay. AID 1509, 2009. Sphingosine 1-phosphate receptor 4 (Homo sapiens), O95977. activation, % at 4.98 µM; in the data active = activation above about 11%;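 also: 0% = DMSO vehicle and 100% = reference agonist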
Target sequence (O95977 whole entry, looked up): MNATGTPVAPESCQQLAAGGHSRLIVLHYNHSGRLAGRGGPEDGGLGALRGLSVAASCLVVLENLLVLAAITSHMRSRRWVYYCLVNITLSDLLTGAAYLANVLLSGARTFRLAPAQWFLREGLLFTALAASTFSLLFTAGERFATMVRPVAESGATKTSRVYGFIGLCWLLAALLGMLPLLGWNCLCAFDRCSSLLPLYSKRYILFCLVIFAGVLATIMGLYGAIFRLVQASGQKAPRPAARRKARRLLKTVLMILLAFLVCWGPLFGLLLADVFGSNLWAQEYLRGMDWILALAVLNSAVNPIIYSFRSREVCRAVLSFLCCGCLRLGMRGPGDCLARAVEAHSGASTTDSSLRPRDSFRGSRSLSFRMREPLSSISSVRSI
RAM inhibit: inhibitors of the yeast RAM network, primary screen, dse1pr::URA3 reporter, 5-FOA selection; inhibition, % at 50 µM; AID 868, 2007; 1.8% of 190,000 active; S. cerevisiae dse1pr::URA3 reporter, 5-FOA growth OD615, 2 d; analog-sensitive cbk1-as2 kinase mutant strain;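 active = inhibition above a set limit, 3 SD over mean compound inhibition, cut at about 8.4% in these data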;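 also: 0% = DMSO-only wells with no growth and 100% = 10 µM 1-NA-PP1 full growth; inhibition rescues growth on 5-FOA so higher OD means more RAM inhibition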
Cl transport mod: KCC2 cotransporter modulators, thallium flux, primary screen, cell-based, HEK293 KCC2, FluoZin-2 fluorescence, MLSMR; Solute carrier family 12 member 5 (Homo sapiens), Q9H2X9; KCC2 cells, thallium flux FluoZin-2 fluorescence; B-score of Tl+ flux slope (higher = more flux/activation; lower = inhibition) at 10 µM; 2.2% of 190,000 active; AID 1456, 2008;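 active = thallium flux slope and its plate-corrected score both differing from the plate sample mean at a set confidence after two filtering rounds, in either direction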;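 also: slope of fluorescence scaled to starting intensity during 10 to 20 s after thallium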
S1P4 antagonist: S1P4 receptor antagonists, primary screen, cell-based; S1P4-expressing cells, antagonist mode, reporter read-out; inhibition, % at 4.98 µM; Sphingosine 1-phosphate receptor 4 (Homo sapiens), O95977; AID 1510, 2009; 0.26% of 220,000 active; in the data active = inhibition above about 29%;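 also: 0% = wells stimulated with agonist and 100% = vehicle wells without agonist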
S1P3 antagonist: S1P3 receptor antagonists, primary screen, cell-based. Sphingosine 1-phosphate receptor 3 (Homo sapiens), Q99500. CHO S1P3 NFAT-BLA reporter, FRET fluorescence, antagonist mode. inhibition, % at 4.98 µM. 0.27% of 170,000 active. AID 485, 2006;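 active = inhibition above the plate cutoff, the mean inhibition of test wells on that plate plus 3 SD, cut at about 28% in these data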;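 also: cells challenged with S1P at its EC80 of 0.8 µM; blue over green emission ratio from cleaved BLA substrate after 4 h stimulation; 0% = S1P-stimulated wells and 100% = unstimulated DMSO-only wells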
Target sequence (Q99500 whole entry, looked up): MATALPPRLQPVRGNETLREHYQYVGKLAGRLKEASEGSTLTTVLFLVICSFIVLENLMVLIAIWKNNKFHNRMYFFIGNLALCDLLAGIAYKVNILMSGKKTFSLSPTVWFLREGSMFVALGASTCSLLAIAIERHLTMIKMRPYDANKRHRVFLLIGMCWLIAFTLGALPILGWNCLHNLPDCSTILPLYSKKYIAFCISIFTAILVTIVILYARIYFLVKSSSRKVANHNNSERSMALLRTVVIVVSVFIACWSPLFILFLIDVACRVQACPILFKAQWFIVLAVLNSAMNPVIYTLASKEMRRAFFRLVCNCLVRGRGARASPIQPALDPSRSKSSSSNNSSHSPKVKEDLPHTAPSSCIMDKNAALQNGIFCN
ROMK primary: ROMK potassium channel modulators, primary screen, cell-based, thallium flux, MLSMR library; ATP-sensitive inward rectifier potassium channel 1 (Homo sapiens), P48048; Tet-inducible ROMK, thallium flux fluorescence; actives lie on both sides; B-score at 10 µM; 2% of 130,000 active;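 active = signal ratio slope over the read window, or its plate-corrected B-score, at least 3 SD from the plate mean, either direction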;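 also: B-score of the F/F0 ratio slope over 7 to 12 s after thallium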
KCC2 secondary: KCC2 modulators in sodium-free buffer, confirmation, cell-based, HEK293 KCC2, thallium flux, secondary assay; shares compounds with Cl transport mod; FluoZin2 fluorescence; hits give high values; normalised thallium flux (F/F0 slope) at 10 µM; 15% of 3,700 active;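 active = thallium flux slope above the same plate's solvent-only control mean plus 3 SD; inconclusive = the two replicate wells disagree; inactive = no significant difference from solvent-only control wells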
KCC2 bumet counter: thallium flux persisting under bumetanide in KCC2 cells, confirmation, counter-screen for KCC2 modulator project, cell-based, HEK293 KCC2, FluoZin2, secondary assay 3. 49% of 3,700 active. AID 1714, 2009. HEK293-KCC2 + bumetanide/ouabain; hits give high values. shares compounds with Cl transport mod. normalized thallium flux at 10 µM;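 active = thallium entry rate above the same plate's blocked-transporter control wells by more than 3 SD; inconclusive = the two repeat wells disagree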;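 also: raw slope of fluorescence over initial fluorescence between 10 and 20 s after thallium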
KCC2 secondary2: KCC2 modulators without ouabain present, confirmation, cell-based, HEK293 KCC2, thallium flux, FluoZin2, secondary assay 2. thallium flux FluoZin2 fluorescence; actives lie on both sides; F/F0 rise rate, 10–20 s post-thallium. normalized thallium flux at 10 µM. shares compounds with Cl transport mod. 23% of 3,700 active;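 active = thallium flux slope more than 3 SD above or below the plate's solvent-only control mean, mostly below; inconclusive = the two repeat wells disagreed; inactive = no significant shift from solvent-only controls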;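 also: raw slope with 0.1% DMSO as baseline and bumetanide as block control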
HEK counter1: thallium flux modulation in parental HEK cells, confirmation, counter-screen for KCC2 modulator project, cell-based, counterscreen 1; thallium flux rate (normalised fluorescence) at 10 µM; HEK293 parental cells, thallium flux FluoZin2, ouabain; baseline-ratio fluorescence slope, 10–20 s after thallium; shares compounds with Cl transport mod; 46% of 3,700 active;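 active = thallium flux rate significantly above the same plate's solvent-only control wells, beyond their mean plus 3 SD; inconclusive = the two replicate wells gave conflicting results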
KCC2 ouabain: KCC2 inhibitors and activators, ouabain retest, confirmation, HEK-KCC2 cells; shares compounds with Cl transport mod; HEK293-KCC2, thallium flux FluoZin2 fluorescence; bidirectional: low = inhibitor, high = activator; raw Tl+ flux slope (below DMSO = inhibition, above = activation) at 10 µM; 48% of 3,700 active; AID 1717, 2009;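 active = thallium flux slope beyond 3 SD from same-plate DMSO control mean in most replicates, usually higher, sometimes lower; inconclusive = repeat tests gave conflicting results; inactive = no significant difference from controls in most replicates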;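 also: slope of initial-normalized fluorescence between seconds 10 and 20 after thallium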
HEK293 Tl flux2: native HEK Tl+ uptake effects, second counter-screen – HEK cells, counterscreen 2, counter-screen for KCC2 modulator project, confirmation; 33% of 3,700 active; shares compounds with Cl transport mod; thallium flux slope at 10 µM; HEK293 parental, thallium flux FluoZin-2 fluorescence slope;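 active = thallium flux slope above the same plate's solvent-control mean plus 3 SD in both duplicate wells; inconclusive = duplicate wells that disagreed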;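 also: run without ouabain in cells lacking the KCC2 cotransporter; slope of fluorescence scaled to its starting value between 10 and 20 s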
Numbers without * were called inactive; ? = inconclusive; . = no result shown.

SMILES | S1P4 agonist | RAM inhibit | Cl transport mod | S1P4 antagonist | S1P3 antagonist | ROMK primary | KCC2 secondary | KCC2 bumet counter | KCC2 secondary2 | HEK counter1 | KCC2 ouabain | HEK293 Tl flux2
Cc1ccc(N2C(=O)N(Cc3ccccc3C)c3ccccc3S2(=O)=O)cc1 | 0 | 5 | -1.7 | -1 | -3 | -0.2 | . | . | . | . | . | .
COc1ccc(S(=O)(=O)n2nc(OC(=O)c3cccs3)cc2NC(=O)c2cccs2)cc1 | 0 | 5 | 2.1 | -1 | -2 | . | . | . | . | . | . | .
Cc1sc2ncnc(SCC(=O)NCC(C)C)c2c1C | -2 | 1 | 1.9 | -10 | . | 0.6 | . | . | . | . | . | .
CCOC(=O)C(CC)(CCC(=O)O)c1csc(Nc2ccc(C)cc2)n1 (stereo unspecified) | 1 | -1 | -2.9* | -13 | -4 | 0.35 | 0.017 | 0.0045 | 0.029 | 0.006* | 0.014 | 0.0096
O=C(CSc1nnc(-c2ccccc2NC(=O)c2ccccc2)o1)OC1CCCCC1 | 0 | . | -0.044 | -3 | . | . | . | . | . | . | . | .
Cc1ccc2c(Cl)cc(Cl)c(OCC(=O)Nc3ccc(C)c(S(=O)(=O)N(C)C)c3)c2n1 | 1 | 5 | 4.6* | -11 | -11 | . | 0.0099 | 0.017* | 0.034 | 0.016* | 0.024* | 0.012
CCn1ncc(CN2CCCC(CNC(=O)c3ccc(F)cc3)C2)c1C (stereo unspecified) | 1 | 2 | -6.2* | -3 | -7 | 0.57 | 0.016 | 0.0052 | 0.028 | 0.0075 | 0.017 | 0.011
CC(=O)Nc1nc(C)c(Oc2ccc(C)cc2)c(=O)[nH]1 | 1 | . | . | -4 | 5 | . | . | . | . | . | . | .
O=C(NC(=S)Nc1ccccc1[N+](=O)[O-])c1ccccc1 | 2 | . | 18* | 4 | -10 | . | 0.0076 | 0.037* | ? | 0.02* | 0.035* | 0.021*
Cc1[nH]n2c(=O)cc(C(C)C)nc2c1-c1ccccc1 | 1 | 1 | 6.7* | -1 | -18 | . | ? | 0.015* | ? | ? | ? | 0.011
O=C(CN1C(=O)NC(Cc2ccccc2)C1=O)NC(=O)NC1CCCCC1 (stereo unspecified) | -1 | 0 | -4.6* | 7 | -4 | . | 0.018 | 0.004 | ? | 0.008 | 0.015* | 0.01
O=C(NC(=S)Nc1cccc(C(F)(F)F)c1)c1ccc2nonc2c1 | 0 | . | 52* | -4 | -1 | . | 0.024* | 0.12* | ? | 0.041* | 0.063* | 0.015*
Cn1nnc(NCc2cc(Br)ccc2OCc2cccs2)n1 | 0 | 4 | . | -27 | 6 | . | 0.0071 | 0.0052 | 0.026* | 0.0076 | ? | 0.01
Nc1ccc(N2CCCCC2)c2nonc12 | 5 | 1 | 0.0021 | 2 | -13 | 0.38 | . | . | . | . | . | .
CCOC(=O)c1c(N2C(=O)Nc3cc(Cl)c(Cl)cc3N2O)sc2c1CCCCC2 | 4 | 6 | -5.2* | 4 | . | . | 0.0085 | 0.013* | 0.029 | 0.0076 | ? | 0.0099
CCCc1cc(C(=O)NNC(=S)Nc2cccc(C)c2)cs1 | 4 | 4 | 31* | -6 | 3 | . | 0.0058 | 0.083* | 0.063* | 0.077* | 0.065* | 0.044*
COc1ccccc1Nc1nc(-c2sc(NC(=O)c3ccccc3)nc2C)cs1 | 1 | 1 | 1.1 | -4 | . | . | . | . | . | . | . | .
COC(=O)[C@@H]1CC[C@H](C)[C@@H](c2ccc(C)cc2)N1C(=O)c1ccc(/C=N/O[C@@H](C)c2cn([C@H](CO)Cc3ccccc3)nn2)cc1 | 0 | 7 | -0.34 | -12 | 16 | -0.28 | . | . | . | . | . | .
O=C(CN1C(=O)S/C(=C\C=C\c2ccccc2)C1=O)Nc1cccc(O)c1 | 2 | 7 | -2.7 | -5 | -16 | . | . | . | . | . | . | .
O=C(NCCOc1ccccc1F)c1ccccc1SCc1ccc(F)cc1 | 0 | 5 | -6.2* | 11 | -5 | 0.38 | 0.0094 | 0.007 | 0.022* | 0.0058 | 0.012* | 0.009
CCOc1ccc(C(=O)NCC2CCCO2)cc1OCC (stereo unspecified) | 3 | 0 | -0.49 | -8 | -1 | 0.38 | . | . | . | . | . | .
C=CCn1c(=N)c(C#N)cc2c(=O)n3ccccc3nc21 | 0 | 0 | -0.46 | -25 | . | -0.18 | . | . | . | . | . | .
COC(=O)c1ccc(C23CC4(C2)[C@H](CN(C)[C@@H]4c2ccccc2)C3c2ccc(Cl)nc2)cc1 (stereo partly specified) | . | . | -0.49 | . | . | . | . | . | . | . | . | .
S=C(Nc1ccccc1)Nc1ccc(Cl)cn1 | -2 | 3 | 5.8* | 8 | -8 | . | 0.018 | 0.017* | 0.03 | 0.01* | 0.019 | 0.012
Cc1sc2ncnc(SC(C)C#N)c2c1C (stereo unspecified) | 0 | 3 | 3.8* | -13 | -26 | . | ? | 0.026* | 0.029 | 0.01* | ? | ?
Oc1ccc(-c2csc(NCc3ccco3)n2)cc1 | 1 | 3 | . | 4 | 6 | -0.045 | 0.0086 | 0.0046 | 0.032 | 0.0056* | 0.016* | 0.0087
CCOc1ccc(-n2cnnn2)cc1S(=O)(=O)NCCc1ccc(OC)c(OC)c1 | 2 | 0 | . | 8 | 7 | -0.68 | . | . | . | . | . | .
CC(C)Sc1nc2[nH]ncc2c(=O)[nH]1 | 3 | 1 | -1.8 | -8 | -8 | 0.25 | . | . | . | . | . | .
CCN(CC)C(=O)Oc1nnc(SC(C)C)n1-c1ccc(Cl)cc1 | -1 | . | -0.7 | 5 | 1 | -1.3 | . | . | . | . | . | .
